Hit rate of the full screen: of about 52,000 compounds, about 1,700 (3.3%) were called active. The sample as a whole holds a higher share of actives than the screen did. A number with no mark means an inactive call. No stated cut-off is given here; in the data, active means survival mostly below about 52% (no sharp cut-off); inactive means mostly above about 56%.

For the test, the system named is Wild type. Briefly: S. aureus survival, RN4220 and DeltatarO strains – OD600, teichoic acid synthesis inhibitors, primary screen (AID 463173). Conditions: S. aureus RN4220 wild type/DeltatarO growth, OD600, 18 h, hits give low values, screened at 18.75 µg/mL (by protocol).
As for `CCc1ccc(CNC(=O)c2cc3c(s2)-c2ccccc2OC3)cc1`, the survival was 95%.

In the case of `CN(Cc1ccccc1)C(=O)Cn1c(=O)c2cccn2c2ccc(F)cc21`, the survival is 81%.

As to `O=C(CC1N=C2c3ccccc3N=C(SCc3ccccc3F)N2C1=O)NCc1cccs1` (configuration not stated), the survival is 75%.

Regarding `Cc1cc(C)n2c(Nc3cccc(C(F)(F)F)c3)c(-c3ccsc3)nc2n1`, the survival was 89%.

As for `COc1ccc(Cn2c(CNS(=O)(=O)c3ccc(Cl)s3)nc3cccnc32)cc1`, the survival is 78%.

On to `Cc1ccc(NC(c2cccc(Cl)c2)c2nnc(-c3ccccc3)o2)cc1F` (configuration not stated), for which the survival is 90%.

Consider `COc1cccc(C(=O)N2c3cc(C)ccc3C(C)(c3ccccc3)CC2(C)C)c1` (configuration not stated), for which the survival is 1% (active).

In the case of `CCOC(=O)c1c(C)oc2ncnc(N3CCN(c4ccccc4)CC3)c12`, the survival was 68%.

Consider `CCOc1ccc(NC(=O)c2ccc(NC(=O)N3CCSc4ncccc43)cc2)cc1`, for which the survival is 64%.

For the compound `CCOC(=O)c1c(NC(=O)c2ccc(C)cc2)sc2c1CCCCC2`, the survival was -1% (active).

Take `COc1ccc(Cn2c(=O)c3ccccc3n3c(-c4cccc(OC)c4OC)nnc23)cc1`: the survival is 87%.

With `COc1cccc(/C=C(\C#N)c2nc3ccc(C)cc3[nH]2)c1`, the survival is 53%.

For `O=C(CSc1n[nH]c(-c2ccccc2)n1)NCCCc1ccccc1`, the survival was 69%.

Turning to `COc1ccc(C(Nc2ccccn2)c2ccc3ccc(C)nc3c2O)cc1C` (configuration not stated), the survival is 62%.

For `CCCOc1ccc(-c2cccc(NS(=O)(=O)c3ccc(CC)cc3)c2)nn1`, the survival was 69%.

With `CC1CCCN(c2ccc(C(=O)NCc3ccccc3)cn2)C1` (configuration not stated), the survival was 103%.

On to `CCOC(=O)CSc1nc2ccccc2c(=O)n1CCc1ccc(OC)c(OC)c1`, for which the survival is 124%.

In the case of `CCOC(=O)Cn1c(=O)n(CC2CCCO2)c2nc(-c3ccc(OCC)cc3)nc(C(N)=O)c21` (configuration not stated), the survival is -4% (active).

As for `CCOc1ccccc1NC(=O)CN1C(=O)C2(SCC(=O)N2c2cccc(F)c2)c2ccccc21` (configuration not stated), the survival is 97%.

For the compound `O=C(Nc1ccc(N2CCC(N3CCCCC3)CC2)c(C(=O)O)c1)c1ccccc1`, the survival was 70%.

For `CC(C)(C)c1ccc(C(=O)Nc2c(C(=O)c3ccc(F)cc3)oc3ccccc23)cc1`, the survival is 73%.

On to `Cc1ccc2c(c1)N(C(=O)N1CCC(C(=O)Nc3cccc(F)c3)CC1)CCO2`, for which the survival is 70%.

Turning to `CCc1nnc2c3ccccc3nc(N3CCN(c4cc(Cl)ccc4C)CC3)n12`, the survival was 126%.

Take `CCOc1ccc2c(c1)[C@@H]1C=CC[C@@H]1[C@H](c1ccccc1Cl)N2`: the survival is 0% (active).

As to `Cc1ccc(NC(=O)N2CC3CCCN3c3ccccc32)c(C)c1` (configuration not stated), the survival was 117%.

Regarding `Cc1ccc(NC(=O)c2ccc(CN3CC(=O)N4CCCCC4C3=O)cc2)cc1C` (configuration not stated), the survival was 73%.

`Cc1ccc2sc(N3CCN(C(=O)CCS(=O)(=O)c4ccc(F)cc4)CC3)nc2c1C`: the survival was 82%.

With `CCOc1cccc2sc(NC(=O)CS(=O)(=O)c3ccc(C)cc3)nc12`, the survival was 72%.

Regarding `CSc1ccc(CNC(=O)Cn2nc(N3CCN(c4ccccc4)CC3)ccc2=O)cc1`, the survival is 64%.

In the case of `CCc1ccccc1NC(=O)c1cc(S(=O)(=O)NCCc2ccc(OC)c(OC)c2)ccc1F`, the survival is 0% (active).

For the compound `CCCc1ccc(OCC(=O)Nc2sc(C(=O)OCC)c(C)c2C(=O)OCC)cc1`, the survival was 92%.

On to `O=C(CN1CCC(n2cnc3cc(F)ccc32)CC1)Nc1ccccc1Br`, for which the survival was 108%.

As for `CCOCCc1nn2c(=O)cc(COC(=O)Cc3ccccc3)nc2s1`, the survival was -1% (active).

As to `O=c1c2sc3ccccc3c2n(Cc2ccccc2F)c(=O)n1CCc1ccccc1`, the survival is 86%.

Turning to `Cc1oc2ccc(O)c(CN3CCCC(C)C3)c2c1C(=O)Nc1ccccc1` (configuration not stated), the survival is 91%.

With `Cc1cccc(CC(=O)NC2CC(=O)N(c3cccc(F)c3)C2)c1` (configuration not stated), the survival is 60%.

Take `COC(=O)c1sccc1S(=O)(=O)N(CC(=O)Nc1cc(C)ccc1C)c1ccc(C)c(C)c1`: the survival is 78%.

`COc1ccc(NC(=O)c2cc3c(-c4ccccc4F)nn(C)c3s2)c(OC)c1`: the survival is 38%.

As for `CCOC(=O)c1nc(N2CCN(c3ccc(F)cc3)CC2)c2c(C)noc2n1`, the survival was 14% (active).

On to `Cc1nn(CCC(=O)Nc2cccc(C#N)c2)c(C)c1S(=O)(=O)N1CCC(C)CC1`, for which the survival is 69%.

As for `Cc1ccc(N2CCN(S(=O)(=O)c3cc(C(=O)Nc4cc(Cl)cc(Cl)c4)ccc3F)CC2C)cc1` (configuration not stated), the survival is 71%.

For `N#Cc1c(Nc2cccc(F)c2)sc(C(=O)c2ccc(Cl)cc2)c1N`, the survival was 101%.

As to `COc1ccc(-c2nc(SCC(=O)Nc3ccccc3)c(-c3ccc(F)cc3)[nH]2)cc1OC`, the survival is 58%.

Take `O=C(NCc1cccc(F)c1)c1ccc2nc(CCc3ccccc3)oc2c1`: the survival was 71%.

Consider `Cc1csc2nc(COC(=O)c3ccc(F)cc3)cc(=O)n12`, for which the survival was 81%.

With `O=C(NCc1ccccc1Br)c1ccc2c(c1)nc1n2CCOC1`, the survival was -3% (active).

On to `O=[N+]([O-])c1ccc(O)c(-c2ccnc3cc(-c4ccccc4)nn23)c1`, for which the survival was 29%.

`COc1ccc2c(c1)Cc1sc(NC(=O)c3cccc(F)c3)nc1-2`: the survival is 69%.

`CCCN(C(=O)CCc1nc(-c2ccccc2F)no1)c1ccc(CC)cc1`: the survival is -2% (active).

As for `COc1ccc(Cn2c(SCc3ccc(C(=O)NCc4ccc(C)cc4)cc3)nc3cccnc32)cc1`, the survival is 85%.

Turning to `CCOC(=O)c1cc(-c2ccccc2)n(-c2cccc(C(=O)Nc3ccc(OCC)cc3)c2)c1C`, the survival is 10% (active).

Regarding `Cc1ccc(-c2nc(CS(=O)CC(=O)N3CCN(c4ccc(Cl)cc4)CC3)c(C)o2)cc1` (configuration not stated), the survival is 73%.

As to `CCNC(=S)N1CCC(n2cnc3ccccc32)CC1`, the survival is 98%.

For the compound `O=S(=O)(c1ccc(Nc2ccc(-c3ccccc3)nn2)cc1)N1CCCC1`, the survival was 104%.

Regarding `N=C1SCC(=O)N1c1ccc(Cl)cc1`, the survival was 124%.

As for `CC1Cc2ccccc2N1S(=O)(=O)c1nnc(NC(=O)c2cccc(F)c2)s1` (configuration not stated), the survival is 10% (active).

In the case of `Cc1cccc(Cn2c(Cc3ccccc3)nc3ccccc32)c1`, the survival was 29% (active).

Turning to `Cc1ccc(NC(=O)CCCn2nc(C)c3c(C)n(-c4ccccc4)nc3c2=O)c(Cl)c1`, the survival was 113%.

For the compound `CCn1c(Cc2ccccc2)nnc1SCC(=O)N(C)C1CCCCC1`, the survival is 108%.

As to `Cc1cccn2c(=O)c(C(=O)N3CCN(c4ccc(Cl)cc4)CC3)cnc12`, the survival is 87%.

As for `Nc1ccc(S(=O)(=O)N2CCSC2C(=O)O)cc1` (configuration not stated), the survival is 101%.

Turning to `COc1ccccc1NC(=O)c1cnn(-c2ccccc2)c1-n1cccc1`, the survival is 99%.

Turning to `Cc1cc(C)c2c(-n3cccc3)c(C(=O)NCCc3ccc(Cl)cc3)sc2n1`, the survival is 118%.

`CCc1ccc(Cn2c(CNS(=O)(=O)c3ccc(C)c(C)c3)nc3cccnc32)cc1`: the survival is 71%.

In the case of `COc1ccc(C2C(C(N)=O)=C(C)Nc3nc(CCCO)nn32)c(OC)c1` (configuration not stated), the survival is 62%.

On to `CCCCN(C(=O)c1cccs1)c1nnc(-c2cc(OC)cc(OC)c2)s1`, for which the survival is 116%.

Turning to `c1ccc2c(c1)ncn2CCn1cnc2ccccc21`, the survival is 104%.

Regarding `O=C(NCC(c1cccnc1)N1CCN(Cc2ccccc2)CC1)C(=O)Nc1cccc(F)c1` (configuration not stated), the survival was 114%.

Take `COc1ccc(N2CCN(C(=O)c3oc4ccccc4c3NC(=O)c3ccccc3OC)CC2)cc1`: the survival is 129%.

Turning to `CCc1nc2ccccc2n1CC(C)C(=O)O` (configuration not stated), the survival is 108%.

For `CCc1ccc(NS(=O)(=O)c2ccc3[nH]cc(C(=O)NC4CCCC4)c(=O)c3c2)cc1`, the survival is 9% (active).

Consider `Cc1nn(C(=O)COc2ccccc2)c(C)c1Sc1ccccc1`, for which the survival is 94%.

Regarding `CCN1CCC(N(Cc2cccc(OC)c2)C(=O)Nc2cccc(C(F)(F)F)c2)CC1`, the survival was 66%.

On to `CC(=O)c1ccc(NC(=O)Cn2nc(C(F)(F)F)c3c2CCC3)cc1`, for which the survival is 66%.

Regarding `COc1ccc(Nc2oc(/C=C/c3cc(OC)c(OC)c(OC)c3)nc2C#N)cc1`, the survival is 78%.

For the compound `Cc1ccc2nc(/C(C#N)=C/c3ccc(-c4ccc(F)cc4F)o3)[nH]c2c1`, the survival was 26%.

Take `CCc1ccc(NC(=O)N(Cc2c[nH]c3ccccc23)C2CCCCC2)cc1`: the survival is 93%.

On to `COc1ccc(OC)c(NC(=O)CSc2nc3ccccc3nc2N2CCCCC2)c1`, for which the survival was -10% (active).

As to `CCOC(=O)c1cccc(NC(=O)C2(S(=O)(=O)c3ccc(C)cc3)CC2)c1`, the survival is 84%.

Take `CC1(C)CC2(C=CC(=O)CC2)CCO1` (configuration not stated): the survival was 96%.

Turning to `Cc1ccc(Nc2c(-c3ccc(C)s3)nc3ncccn23)cc1`, the survival is 43%.

For `COC(=O)c1c(NC(=O)c2c(OC)cccc2OC)sc2c1CCCC2`, the survival was 3% (active).

With `O=C(c1ccc2c(c1)N(Cc1cccc(Cl)c1)C(=O)c1ccccc1S2(=O)=O)N1CCc2ccccc21`, the survival was -3% (active).

`O=S(=O)(c1ccc2nc(N3CCN(c4cccc(Cl)c4)CC3)ccc2c1)N1CCCCC1`: the survival was 55%.

As for `Cc1ccc2nc(-c3ccc(C)o3)c(Nc3ccc4c(c3)OCCO4)n2c1`, the survival was 19% (active).

As for `COc1ccc(C2=NS(=O)(=O)N(C)C(C(=O)Nc3cc(C)ccc3O)=C2)cc1OC`, the survival was 69%.

On to `N#Cc1ccccc1NC(=O)Cn1cnc2onc(-c3cccc(F)c3)c2c1=O`, for which the survival was 105%.

For `O=S(=O)(Nc1ccc2oc3c(c2c1)CCCC3)c1cc(Cl)ccc1Cl`, the survival was 46%.

`COc1ccc(Cn2c(CNS(=O)(=O)c3ccc4c(c3)CCCC4)nc3cccnc32)cc1`: the survival was 133%.

`CC(C)(C)c1ccc(-c2noc(CCC(=O)Nc3cccc(Cl)c3)n2)cc1`: the survival is 87%.

Take `Cc1ccc(Nc2c(-c3ccc(C)cc3)nc3c(C)cccn23)cc1`: the survival was -1% (active).

Regarding `O=C1CC2CCCC(CN1)N2CC(=O)NCc1ccco1` (configuration not stated), the survival is 104%.

The values are drawn from PubChem BioAssay AID463173 (ICCB-Longwood Screening Facility, Harvard Medical School, 2010).
